Data from PubChem BioAssay (NCATS).
Records with an inconclusive call do not appear. Activity calls are given as the source filed them. Calls follow the shape of the dose curve; as a rule, active = well fitted curve in the direction sought with a large enough effect; inconclusive = small, poorly fitted or top-dose-only effect, or another doubt; inactive = no such curve, though single readings can be large; an effect the other way counts as inactive or inconclusive.

Experiments:
[1] = Quantitative High-Throughput drug screen in 47 multiple myeloma cell lines against the NCATS MIPE library collection: Karpas417_ECACC cell viability assay (AID 1918961); details: Karpas417 myeloma viability, CellTiter-Glo ATP luminescence, 48 h; viability (% of DMSO): at 45.8 µM (top of the series)
Outline: (§1)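 Myeloma cell lines, 500 cells per well, exposed to MIPE 4.0 library compounds for 48 h at 37C, 5% CO2. Viability from ATP by CellTiter-Glo luminescence; normalised to DMSO (100%) and media-only (0%) wells.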

[2] = Quantitative High-Throughput drug screen in 47 multiple myeloma cell lines against the NCATS MIPE library collection: KHM11_PLB cell viability assay (AID 1918962); details: KHM11 myeloma cell viability, CellTiter-Glo ATP luminescence, 48 h; series mostly up to 45.8 µM; also: nearly all actives have a fitted effect of over 35% in size
Outline: as §1

[3] = Quantitative High-Throughput drug screen in 47 multiple myeloma cell lines against the NCATS MIPE library collection: JIM3_ECACC cell viability assay (AID 1918963; also: nearly all actives have a fitted effect of over 35% in size); details: JIM3 myeloma viability, CellTiter-Glo ATP, 48 h; series mostly up to 45.8 µM
Outline: as §1

[4] = Quantitative High-Throughput drug screen in 47 multiple myeloma cell lines against the NCATS MIPE library collection: JIM1_ECACC cell viability assay (AID 1918964); details: JIM1 myeloma viability, CellTiter-Glo ATP luminescence, 48 h; series mostly up to 45.8 µM
Outline: (§2)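 qHTS of the MIPE 4.0 collection: 500 myeloma cells/well, 48 h drug exposure at 37C in 5% CO2, then CellTiter-Glo for 5 min at room temperature before luminescence reading.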

[5] = Quantitative High-Throughput drug screen in 47 multiple myeloma cell lines against the NCATS MIPE library collection: INA6_PLB cell viability assay (AID 1918965; also: nearly all actives have a fitted effect of over 55% in size); details: INA6 myeloma viability, CellTiter-Glo ATP luminescence, 48 h; series mostly up to 45.8 µM
Outline: as §1

[6] = Quantitative High-Throughput drug screen in 47 multiple myeloma cell lines against the NCATS MIPE library collection: JJN3_DSMZ cell viability assay (AID 1918966; also: nearly all actives have a fitted effect of over 50% in size); details: JJN3 myeloma cells viability, CellTiter-Glo ATP, 48 h; series mostly up to 45.8 µM
Outline: as §2

[7] = Quantitative High-Throughput drug screen in 47 multiple myeloma cell lines against the NCATS MIPE library collection: H1112_PLB cell viability assay (AID 1918967; also: nearly all actives have a fitted effect of over 30% in size); details: H1112 myeloma cells viability, ATP luminescence, 48 h; series mostly up to 45.8 µM
Outline: as §2

[8] = Quantitative High-Throughput drug screen in 47 multiple myeloma cell lines against the NCATS MIPE library collection: Karpas25_ECACC cell viability assay (AID 1918968; also: nearly all actives have a fitted effect of over 35% in size); details: Karpas25 myeloma viability, CellTiter-Glo ATP, 48 h; series mostly up to 45.8 µM
Outline: as §2

[9] = Quantitative High-Throughput drug screen in 47 multiple myeloma cell lines against the NCATS MIPE library collection: KMS27_JCRB cell viability assay (AID 1918970); details: KMS27 myeloma cells, CellTiter-Glo ATP viability, 48 h; viability (% of DMSO): at 45.8 µM (top of the series); also: nearly all actives have a fitted effect of over 30% in size
Outline: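 KMS27_JCRB myeloma cells, 500 per well, exposed 48 h at 37 C, 5% CO2 to MIPE 4.0 compounds. Viability from ATP by CellTiter-Glo luminescence, normalized to DMSO (100%) and medium-only (0%) wells.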

[10] = Quantitative High-Throughput drug screen in 47 multiple myeloma cell lines against the NCATS MIPE library collection: KMM1_JCRB cell viability assay (AID 1918960); details: KMM1 myeloma viability, CellTiter-Glo ATP luminescence, 48 h; series mostly up to 45.8 µM; also: nearly all actives have a fitted effect of over 30% in size
Outline: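 Here, 48 h treatment with MIPE 4.0 agents at 37 °C preceded an ATP luminescence read. Plating density was 500 cells per well.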
Potency is read from the fitted curve at half-maximal effect.

CN[C@H]1[C@@H](O)[C@@H]2O[C@@H]3O[C@H](C)CC(=O)[C@]3(O)O[C@@H]2[C@@H](NC)[C@H]1O
active: Potency [1] 469 nM | Potency [2] 8330 nM | Potency [3] 5260 nM | Potency [4] 662 nM | Potency [5] 2960 nM | Potency [6] 105 nM | Potency [7] 2640 nM | Potency [8] 74.3 nM | Potency [9] 332 nM

CCOc1cc2c(c(F)c1OCC)C(=N)N(CC(=O)c1cc(N3CCOCC3)c(OC)c(C(C)(C)C)c1)C2
active: Potency [3] 9350 nM | Potency [5] 11800 nM | Potency [6] 18700 nM | Potency [7] 11800 nM | Potency [8] 9350 nM
inactive: Potency [1]

CS(=O)(=O)N1CCc2c(-c3cnc(N)nc3)nc(N3CCOCC3)nc21
active: Potency [10] 66.2 nM | Potency [5] 1480 nM | Potency [8] 105 nM | Potency [9] 23.5 nM

C#CCC(Cc1cnc2nc(N)nc(N)c2n1)c1ccc(C(=O)N[C@@H](CCC(=O)O)C(=O)O)cc1 (some centres not stated)
inactive: Potency [1] | Potency [4] | Potency [9]
active: Potency [3] 46.9 nM | Potency [5] 93.5 nM | Potency [7] 132 nM | Potency [8] 11800 nM

CN1CCc2c(c3ccccc3n2Cc2ccc(C(=O)NO)cc2)C1
active: Potency [1] 20900 nM | Potency [3] 23500 nM | Potency [5] 4690 nM | Potency [6] 18700 nM | Potency [7] 16600 nM | Potency [8] 10500 nM

CO[C@@H]1[C@@H](O)[C@H](O)[C@@H](n2c3c(Cl)cccc3c3c4c(c5c6cccc(Cl)c6[nH]c5c32)C(=O)NC4=O)O[C@@H]1CO
active: Potency [1] 1320 nM | Potency [2] 1180 nM | Potency [3] 1480 nM | Potency [4] 526 nM | Potency [5] 187 nM | Potency [6] 9350 nM | Potency [7] 418 nM | Potency [8] 590 nM | Potency [9] 118 nM

Cc1cnc(NC(=O)Nc2cc(Br)c(C)cc2OC[C@@H]2CNCCO2)cn1
active: viability (% of DMSO) [1] 73.4% | Potency [2] 20900 nM | Potency [3] 935 nM | Potency [4] 1050 nM | Potency [5] 469 nM | Potency [6] 18700 nM | Potency [7] 5900 nM | Potency [8] 16600 nM

CC(C=CC1=C(C)CCCC1(C)C)=CC=CC(C)=CC(=O)Nc1ccc(O)cc1
active: Potency [1] 4290 nM | Potency [2] 17100 nM | Potency [5] 13600 nM | Potency [6] 21500 nM | Potency [7] 19100 nM | Potency [8] 12100 nM | Potency [9] 8550 nM

COc1cc(OC)cc(-c2ccc3ncc4ccc(=O)n(-c5ccc(N6CCNCC6)c(C(F)(F)F)c5)c4c3c2)c1
active: Potency [1] 2350 nM | Potency [2] 5900 nM | Potency [3] 10500 nM | Potency [4] 3720 nM | Potency [5] 3720 nM | Potency [6] 5900 nM | Potency [7] 2090 nM | Potency [8] 2960 nM | Potency [9] 1660 nM

NC(=O)c1ncn([C@@H]2O[C@H](CO)[C@@H](O)[C@@H]2O)c1O
inactive: Potency [10] | Potency [5] | Potency [7] | Potency [8]

CCN(CC)Cc1ccc2cc(COC(=O)Nc3ccc(C(=O)NO)cc3)ccc2c1
active: Potency [1] 526 nM | Potency [2] 1320 nM | Potency [3] 1480 nM | Potency [4] 469 nM | Potency [5] 74.3 nM | Potency [7] 1180 nM | Potency [8] 372 nM | Potency [9] 235 nM

CC(=O)OC[C@@H]1O[C@@H](n2ccc(=O)[nH]c2=O)[C@H](OC(C)=O)[C@H]1OC(C)=O
inactive: Potency [1] | Potency [3] | Potency [4] | Potency [6] | Potency [7] | Potency [9]

C#C[C@]1(O)CC[C@@H]2[C@@H]3CCc4cc(O)ccc4[C@H]3CC[C@@]21C
active: Potency [1] 8330 nM | Potency [5] 9350 nM | Potency [7] 18700 nM | Potency [8] 18700 nM | Potency [9] 16600 nM

O=C(O)[C@H](CC(=O)N1C[C@@H]2CCCC[C@H]2C1)Cc1ccccc1
inactive: Potency [2] | Potency [3] | Potency [6] | Potency [7]

COc1cc(C(C)C)c(Oc2cnc(NC(CO)CO)nc2N)cc1I
inactive: Potency [2] | Potency [3] | Potency [5] | Potency [7]
active: Potency [8] 18700 nM

CC[C@@]1([C@@H]2O[C@@H]([C@H]3O[C@@](O)(CO)[C@H](C)C[C@H]3C)C[C@H]2C)CC[C@H]([C@]2(C)CC[C@]3(C[C@H](O)[C@@H](C)[C@@H]([C@@H](C)[C@@H](OC)[C@H](C)C(=O)O)O3)O2)O1
active: Potency [2] 512 nM | Potency [3] 229 nM | Potency [4] 64.5 nM | Potency [5] 257 nM | Potency [6] 257 nM | Potency [8] 3230 nM

O=C(O)c1ccc(Nc2ncc3c(n2)-c2ccc(Cl)cc2C(c2c(F)cccc2F)=NC3)cc1
active: Potency [5] 1870 nM | Potency [6] 3720 nM | Potency [7] 16600 nM | Potency [8] 14800 nM
inactive: Potency [1] | Potency [9]

CC(N[C@H]1CCCC[C@H]1NC(=O)c1ccc(Cl)cc1)c1cccc2ccccc12 (some centres not stated)
active: Potency [1] 46.9 nM | Potency [8] 14800 nM | Potency [9] 118 nM
